Measured values from PubChem BioAssay (NCATS).
Results filed as inconclusive are left out. The source made the active and inactive calls. Unless noted, the call rests on the fitted dose curve; in most records, active means well fitted curve in the direction sought with a large enough effect; inconclusive means small, poorly fitted or top-dose-only effect, or another doubt; inactive means no such curve, though single readings can be large; an effect the other way counts as inactive or inconclusive.

How the values were obtained:
[1] = target: Cytochrome P450 3A4 (Homo sapiens) (UniProt P08684); assay: qHTS Assay for Activators of Cytochrome P450 3A4 (AID 885); further: nearly all actives have a fitted effect of over 65% in size
Chain of Cytochrome P450 3A4 (Homo sapiens) (P08684 whole entry, looked up): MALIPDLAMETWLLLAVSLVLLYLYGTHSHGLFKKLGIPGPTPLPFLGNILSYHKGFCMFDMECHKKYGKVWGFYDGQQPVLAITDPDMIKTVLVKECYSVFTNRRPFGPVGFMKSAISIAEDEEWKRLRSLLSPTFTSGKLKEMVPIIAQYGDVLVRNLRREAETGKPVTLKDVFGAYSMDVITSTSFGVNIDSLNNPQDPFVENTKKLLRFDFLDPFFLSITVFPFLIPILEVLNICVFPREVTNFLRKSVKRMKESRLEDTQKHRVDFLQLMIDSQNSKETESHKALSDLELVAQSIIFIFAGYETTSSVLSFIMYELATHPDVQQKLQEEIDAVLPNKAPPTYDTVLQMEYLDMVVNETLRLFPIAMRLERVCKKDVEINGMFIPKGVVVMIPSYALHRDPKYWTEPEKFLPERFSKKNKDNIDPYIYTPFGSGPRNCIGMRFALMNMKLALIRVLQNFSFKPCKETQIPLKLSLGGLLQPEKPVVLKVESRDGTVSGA
In short: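 Using 20nM recombinant human CYP3A4 in potassium phosphate (200mM), substrate Luciferin-PPXE at 25uM, luminescent luciferin detection followed a 60-min RT NADPH reaction; data scaled to 57 uM ketoconazole.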

[2] = target: Voltage-gated inwardly rectifying potassium channel KCNH2 (Homo sapiens) (UniProt Q12809); assay: qHTS Assay for Small Molecule Inhibitors of the Human hERG Channel Activity (AID 588834);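 further: top concentration of the series differs between compounds; lower thallium flux fluorescence means stronger hERG block; nearly all actives have a fitted effect of over 50% in size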
Chain of Voltage-gated inwardly rectifying potassium channel KCNH2 (Homo sapiens) (Q12809 whole entry, looked up): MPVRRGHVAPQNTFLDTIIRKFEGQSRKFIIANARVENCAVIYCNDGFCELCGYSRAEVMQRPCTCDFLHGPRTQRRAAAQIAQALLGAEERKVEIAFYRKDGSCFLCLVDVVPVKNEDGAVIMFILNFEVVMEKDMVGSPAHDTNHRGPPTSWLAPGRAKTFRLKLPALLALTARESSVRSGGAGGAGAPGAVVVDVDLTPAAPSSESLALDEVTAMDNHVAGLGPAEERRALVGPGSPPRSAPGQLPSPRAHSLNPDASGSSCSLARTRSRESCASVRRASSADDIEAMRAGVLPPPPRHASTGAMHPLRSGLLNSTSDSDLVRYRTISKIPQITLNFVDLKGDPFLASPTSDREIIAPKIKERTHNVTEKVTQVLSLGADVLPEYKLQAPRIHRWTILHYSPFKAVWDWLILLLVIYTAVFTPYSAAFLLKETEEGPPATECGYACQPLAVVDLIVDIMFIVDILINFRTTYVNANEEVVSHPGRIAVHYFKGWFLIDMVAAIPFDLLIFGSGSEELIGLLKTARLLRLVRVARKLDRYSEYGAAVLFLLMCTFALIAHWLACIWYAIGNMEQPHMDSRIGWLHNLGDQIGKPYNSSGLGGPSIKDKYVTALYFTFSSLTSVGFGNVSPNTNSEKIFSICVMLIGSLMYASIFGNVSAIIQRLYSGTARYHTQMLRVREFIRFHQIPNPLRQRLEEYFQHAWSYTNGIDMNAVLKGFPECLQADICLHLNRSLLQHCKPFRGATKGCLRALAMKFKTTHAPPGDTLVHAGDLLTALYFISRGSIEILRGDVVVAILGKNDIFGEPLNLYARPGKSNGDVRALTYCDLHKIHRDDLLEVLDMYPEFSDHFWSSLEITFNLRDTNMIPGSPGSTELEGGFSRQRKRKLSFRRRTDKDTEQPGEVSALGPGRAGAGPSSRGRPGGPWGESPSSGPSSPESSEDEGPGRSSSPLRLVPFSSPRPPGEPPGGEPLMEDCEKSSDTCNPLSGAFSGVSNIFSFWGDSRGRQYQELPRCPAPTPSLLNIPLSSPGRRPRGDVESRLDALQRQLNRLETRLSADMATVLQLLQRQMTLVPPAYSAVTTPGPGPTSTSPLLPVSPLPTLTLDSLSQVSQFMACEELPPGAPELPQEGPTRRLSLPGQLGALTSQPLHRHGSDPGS
In short: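 hERG block measured as reduced thallium-dye (FluxOR) fluorescence after stimulation buffer addition, read over 2 min. Cells were hERG-BacMam-transduced U2OS exposed to compound ~10 min […]; concentration-response fitted with Hill equation for AC50.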

[3] = test system: Zika virus NS2B-NS3 protease (unlinked); assay: Optimization of GU AMC qHTS for Zika virus inhibitors: Unlinked NS2B-NS3 protease assay (AID 1347151); further: nearly all actives have a fitted effect of over 80% in size
In short: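 Fluorescence gain (340/450 nm) over 15 min at room temperature, ~20% conversion, gave percent inhibition fitted to a 4-parameter Hill equation; enzyme was unlinked NS2B-NS3 (25 nM final), pH 8.0 Tris buffer.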

[4] = S16 Schwann cell PMP22 intronic element beta-lactamase assay (AID 624044; calls by dose curve; further: nearly all actives have a fitted effect of over 15% in size)
In short: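 Beta-lactamase reporter under a PMP22 intronic regulatory element in stable S16 rat Schwann cells; 24 h compound exposure. 460 nm blue signal normalized between DMSO (0%) and potassium clavulanate, with 535 nm FRET tracking viability; curves classed by r2 and response.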

[5] = test system: ATS189; assay: qHTS profiling for inhibitors of Plasmodium falciparum proliferation (AID 504749); further: potency means the concentration at half of the fitted maximal effect; nearly all actives have a fitted effect of over 60% in size; conditions: P. falciparum in erythrocytes, SYBR Green DNA, 72 h; series mostly up to 28.7 µM
In short: (§1)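 Quantitative HTS: compounds pinned into medium, infected erythrocytes added (0.3% parasitemia, 2.5% hematocrit), 72 h culture at 37 C under 5% CO2. Saponin/Triton lysis with SYBR Green I, overnight RT, then fluorescence read.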

[6] = test system: CP191; assay: as above; conditions: P. falciparum in erythrocytes, SYBR Green DNA, 72 h; series mostly up to 28.7 µM
In short: as §1

[7] = test system: CP260; assay: as above; conditions: P. falciparum in erythrocytes, SYBR Green DNA, 72 h; series mostly up to 28.7 µM
In short: as §1

[8] = test system: CP265; assay: as above; conditions: P. falciparum in erythrocytes, SYBR Green DNA, 72 h; series mostly up to 28.7 µM
In short: as §1

[9] = test system: DIV14; assay: as above; conditions: P. falciparum in erythrocytes, SYBR Green DNA, 72 h; series mostly up to 28.7 µM
In short: as §1

[10] = test system: DIV17; assay: as above; conditions: P. falciparum in erythrocytes, SYBR Green DNA, 72 h; series mostly up to 28.7 µM
In short: as §1

[11] = test system: ECU; assay: as above; conditions: P. falciparum in erythrocytes, SYBR Green DNA, 72 h; series mostly up to 28.7 µM
In short: as §1

[12] = test system: HB3; assay: as above; conditions: P. falciparum in erythrocytes, SYBR Green DNA, 72 h; series mostly up to 28.7 µM
In short: as §1

[13] = test system: N140; assay: as above; conditions: P. falciparum in erythrocytes, SYBR Green DNA, 72 h; series mostly up to 28.7 µM
In short: as §1

[14] = test system: P93_24; assay: as above; conditions: P. falciparum in erythrocytes, SYBR Green DNA, 72 h; series mostly up to 28.7 µM
In short: as §1

[15] = test system: P94_40; assay: as above; conditions: P. falciparum in erythrocytes, SYBR Green DNA, 72 h; series mostly up to 28.7 µM
In short: as §1

[16] = test system: PC26; assay: as above; conditions: P. falciparum in erythrocytes, SYBR Green DNA, 72 h; series mostly up to 28.7 µM
In short: as §1

[17] = test system: TAB109; assay: as above; conditions: P. falciparum in erythrocytes, SYBR Green DNA, 72 h; series mostly up to 28.7 µM
In short: as §1

[18] = test system: TAB113; assay: as above; conditions: P. falciparum in erythrocytes, SYBR Green DNA, 72 h; series mostly up to 28.7 µM
In short: as §1

[19] = test system: TAB165; assay: as above; conditions: P. falciparum in erythrocytes, SYBR Green DNA, 72 h; series mostly up to 28.7 µM
In short: as §1

[20] = test system: MCC-26; assay: qHTS assay to identify novel small-molecules to repurpose for Merkel cell carcinoma treatment (AID 1296009); conditions: MCC and control cell lines, CellTiter-Glo viability, 72 h; series mostly up to 46 µM; further: nearly all actives have a fitted effect of over 60% in size
In short: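 Viability readout: ATP luminescence (CellTiter-Glo) after 72 hr drug exposure at 37 degree celsius. Dose-response format was 8 points for NPC and 11 points for MIPE; data normalized to in-plate controls.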

Measured: Potency

Oc1ccc(Nc2nc(-c3ccc(Cl)cc3)cs2)cc1
inactive: [1]

CC[C@H](C)[C@H]1O[C@]2(CC[C@@H]1C)C[C@@H]1C[C@@H](C/C=C(\C)[C@@H](O[C@H]3C[C@H](OC)[C@@H](O[C@H]4C[C@H](OC)[C@@H](O)[C@H](C)O4)[C@H](C)O3)[C@@H](C)/C=C/C=C3\CO[C@@H]4[C@H](O)C(C)=C[C@@H](C(=O)O1)[C@]34O)O2
inactive: [2] | [3]

O=C(CC1NCCC[C@H]1O)Cn1cnc2cc(Br)c(Cl)cc2c1=O (stereo not given in full)
active: [5] 4.47 µM | [6] 2.82 µM | [7] 2.51 µM | [8] 5.01 µM | [9] 3.01 µM | [10] 3.38 µM | [11] 5.01 µM | [12] 2 µM | [13] 3.16 µM | [14] 1.41 µM | [15] 1.41 µM | [16] 3.79 µM | [17] 794 nM | [18] 2.24 µM | [19] 1 µM
inactive: [4]

CS(=O)(=O)c1ccc(-c2cn3ccccc3n2)cc1
inactive: [20]
